Experimental data from PubChem BioAssay AID1159580 (chemical genetic matrix, 2015).
Out of some 5,500 compounds screened, about 2,000 (36%) were called active. About 18% were inconclusive and are not listed. Some of the results follow. Unmarked numbers belong to inactive results. No stated cut-off is given here; in the data, active means normalized growth mostly below about 0.91 (no sharp cut-off); inconclusive means no clear call, values can overlap the other calls; inactive means mostly above about 0.92.

Experiment: chemical genetic growth profiling, strain panel (AID 1159580);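 further: tested at 20 µM; growth read once vehicle control cultures reached saturation at 30 °C; 1 = growth at the plate median or of vehicle wells; lower values mean less growth of the strain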
Conditions: S. cerevisiae deletion strains, growth OD
[1] = locus YAL040C, strain CLN3, hits give low values
[2] = locus YCL061C, strain MRC1 (second series), hits give low values
[3] = locus YDR150W, strain NUM1, hits give low values
[4] = locus YDR363W, strain ESC2, hits give low values
[5] = locus YJR075W, strain HOC1, hits give low values
[6] = locus YMR263W, strain SAP30, hits give low values
[7] = locus YMR307W, strain GAS1, hits give low values
[8] = locus YNL175C, strain NOP13, hits give low values
[9] = locus YNL197C, strain WHI3, hits give low values
[10] = locus YNL224C, strain SQS1, hits give low values
[11] = locus YOR083W, strain WHI5 (second series), hits give low values

## CC[C@@H]1C=C/C=C/C[C@H](C)[C@@H](O)[C@](C)(O)C(=O)[C@H](C)[C@@H](O)[C@H](C)C(=O)[C@H](C)[C@@H](O)[C@H](C)/C=C/C(=O)O[C@H]2[C@@H](C)[C@@H](CC1)O[C@@]1(CC[C@@H](C)[C@@H](CC(C)O)O1)[C@@H]2C (some centres undefined)
[1]
  normalized growth: 0.989
[2]
  normalized growth: 1.01
[3]
  normalized growth: 1
[4]
  normalized growth: 0.961
Locus YER002W, strain NOP16, hits give low values
  normalized growth: 0.945
[5]
  normalized growth: 0.973
[6]
  normalized growth: 1.02
[7]
  normalized growth: 0.911 (active)
Locus YNL128W, strain TEP1, hits give low values
  normalized growth: 0.96
[8]
  normalized growth: 0.969
[9]
  normalized growth: 0.99
[10]
  normalized growth: 0.993
[11]
  normalized growth: 0.971
Locus YPL055C, strain LGE1, hits give low values
  normalized growth: 0.936

## C[N+](C)(C)CCC(=O)c1cccc2ccccc12
[1]
  normalized growth: 0.095 (active)
[2]
  normalized growth: 0.951
[3]
  normalized growth: 0.972
[4]
  normalized growth: 0.962
Locus YGR078C, strain PAC10, hits give low values
  normalized growth: 0.989
[5]
  normalized growth: 0.813 (active)
[6]
  normalized growth: 0.99
[7]
  normalized growth: 0.775 (active)
Locus YNL153C, strain GIM3, hits give low values
  normalized growth: 0.104 (active)
[8]
  normalized growth: 0.0891 (active)
[9]
  normalized growth: 0.93
[10]
  normalized growth: 0.0743 (active)
[11]
  normalized growth: 0.231 (active)
Locus YPL241C, strain CIN2, hits give low values
  normalized growth: 1

## COc1cccc(C2CCN(C(=O)c3cccc4ccccc34)CC2)c1
Locus YAR019C, strain CDC15, hits give low values
  normalized growth: 0.996
Locus YBL105C, strain PKC1, hits give low values
  normalized growth: 0.988
Locus YBR135W, strain CKS1, hits give low values
  normalized growth: 0.982
Locus YBR136W, strain MEC1, hits give low values
  normalized growth: 0.981
Locus YBR160W, strain CDC28, hits give low values
  normalized growth: 0.991
Locus YDL017W, strain CDC7, hits give low values
  normalized growth: 0.99
Locus YDL028C, strain MPS1, hits give low values
  normalized growth: 0.993
Locus YDL101C, strain DUN1, hits give low values
  normalized growth: 0.982
Locus YDL108W, strain KIN28, hits give low values
  normalized growth: 0.987
Locus YDL132W, strain cdc53, hits give low values
  normalized growth: 0.993
Locus YDL214C, strain PRR2, hits give low values
  normalized growth: 0.866
Locus YDR052C, strain DBF4, hits give low values
  normalized growth: 0.99
Locus YDR054C, strain cdc34, hits give low values
  normalized growth: 0.988
Locus YDR226W, strain ADK1, hits give low values
  normalized growth: 0.988
Locus YDR477W, strain SNF1, hits give low values
  normalized growth: 0.923
Locus YER123W, strain YCK3, hits give low values
  normalized growth: 0.828
Locus YER133W, strain GLC7, hits give low values
  normalized growth: 0.899
Locus YFL009W, strain cdc4, hits give low values
  normalized growth: 0.992
Locus YFL029C, strain CAK1, hits give low values
  normalized growth: 0.99
Locus YFR003C, strain YPI1, hits give low values
  normalized growth: 0.987
Locus YFR019W, strain FAB1, hits give low values
  normalized growth: 0.89
Locus YFR028C, strain CDC14, hits give low values
  normalized growth: 0.99
Locus YGR040W, strain KSS1, hits give low values
  normalized growth: 0.904
Locus YGR052W, strain FMP48, hits give low values
  normalized growth: 0.958
Locus YGR092W, strain DBF2, hits give low values
  normalized growth: 0.903
Locus YHR030C, strain SLT2, hits give low values
  normalized growth: 1
Locus YHR079C, strain IRE1, hits give low values
  normalized growth: 0.967
Locus YHR082C, strain KSP1, hits give low values
  normalized growth: 0.946
Locus YHR205W, strain SCH9, hits give low values
  normalized growth: 0.907
Locus YIL147C, strain SLN1, hits give low values
  normalized growth: 0.987
Locus YJL095W, strain BCK1, hits give low values
  normalized growth: 0.973
Locus YJL128C, strain PBS2, hits give low values
  normalized growth: 0.935
Locus YJL157C, strain FAR1, hits give low values
  normalized growth: 0.886
Locus YJR016C, strain ILV3, hits give low values
  normalized growth: 0.99
Locus YJR066W, strain TOR1 (second series), hits give low values
  normalized growth: 0.882
Locus YJR066W, strain TOR1, hits give low values
  normalized growth: 0.948
Locus YKL048C, strain ELM1, hits give low values
  normalized growth: 0.919
Locus YKL067W, strain YNK1, hits give low values
  normalized growth: 0.907
Locus YKL101W, strain HSL1, hits give low values
  normalized growth: 0.882
Locus YKL193C, strain SDS22, hits give low values
  normalized growth: 0.991
Locus YKL203C, strain TOR2, hits give low values
  normalized growth: 0.978
Locus YLR113W, strain HOG1, hits give low values
  normalized growth: 0.91
Locus YLR133W, strain CKI1, hits give low values
  normalized growth: 0.94
Locus YLR403W, strain SFP1, hits give low values
  normalized growth: 0.922
Locus YML070W, strain DAK1, hits give low values
  normalized growth: 0.859
Locus YMR001C, strain CDC5, hits give low values
  normalized growth: 0.987
Locus YMR205C, strain PFK2 (second series), hits give low values
  normalized growth: 0.914
Locus YMR277W, strain FCP1, hits give low values
  normalized growth: 0.995
Locus YNL006W, strain LST8, hits give low values
  normalized growth: 0.987
Locus YNL020C, strain ARK1, hits give low values
  normalized growth: 0.9
Locus YNL161W, strain CBK1, hits give low values
  normalized growth: 0.992
Locus YNL183C, strain NPR1, hits give low values
  normalized growth: 0.963
Locus YNL207W, strain RIO2, hits give low values
  normalized growth: 0.997
Locus YNL222W, strain SSU72, hits give low values
  normalized growth: 0.994
Locus YNL307C, strain MCK1 (second series), hits give low values
  normalized growth: 0.903
Locus YOL078W, strain AVO1, hits give low values
  normalized growth: 0.997
Locus YOL136C, strain PFK27, hits give low values
  normalized growth: 0.898
Locus YOR061W, strain CKA2, hits give low values
  normalized growth: 0.877
Locus YOR119C, strain RIO1, hits give low values
  normalized growth: 0.954
Locus YOR231W, strain MKK1, hits give low values
  normalized growth: 0.935
Locus YOR329C, strain SCD5, hits give low values
  normalized growth: 0.991
Locus YPL031C, strain PHO85, hits give low values
  normalized growth: 0.913
Locus YPL153C, strain RAD53, hits give low values
  normalized growth: 0.899
Locus YPL204W, strain HRR25, hits give low values
  normalized growth: 0.923
Locus YPL209C, strain IPL1, hits give low values
  normalized growth: 0.992
Locus YPL256C, strain CLN2, hits give low values
  normalized growth: 0.942
Locus YPR025C, strain CCL1, hits give low values
  normalized growth: 0.995
Locus YPR106W, strain ISR1, hits give low values
  normalized growth: 0.979
Locus YPR111W, strain DBF20, hits give low values
  normalized growth: 0.975
Strain NNK1, hits give low values
  normalized growth: 0.976
Strain TSCII, hits give low values
  normalized growth: 0.993
